Rows were chosen to be rich in hits. Some 4.7% of all compounds tested hit in one or more screens of this group.
D1 antag: blocks dopamine activation of the human D1 receptor; HEK293 TREx D1 cells, calcium flux, dopamine EC80; hits give low values; activity change, negative = inhibition, % at 10 µM; 360,000 tested, 3.2% active; in the data active means activity change below about -30%; further: on the % scale 0 is the no-effect control and ±100 the full control effect
Target sequence (P21728 whole entry, looked up): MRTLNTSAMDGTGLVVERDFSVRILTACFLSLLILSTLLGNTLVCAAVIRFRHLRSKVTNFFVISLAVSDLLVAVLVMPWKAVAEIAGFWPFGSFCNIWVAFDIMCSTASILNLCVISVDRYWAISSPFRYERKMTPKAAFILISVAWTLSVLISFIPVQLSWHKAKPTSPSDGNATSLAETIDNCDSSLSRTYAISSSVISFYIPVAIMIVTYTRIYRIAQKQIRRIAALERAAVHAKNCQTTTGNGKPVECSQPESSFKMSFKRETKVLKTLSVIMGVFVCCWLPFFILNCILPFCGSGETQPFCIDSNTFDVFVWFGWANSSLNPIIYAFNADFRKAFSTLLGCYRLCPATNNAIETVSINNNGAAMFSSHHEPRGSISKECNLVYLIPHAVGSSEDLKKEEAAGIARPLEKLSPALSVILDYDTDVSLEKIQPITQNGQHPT
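Compound effects on dopamine-evoked calcium signalling were measured in tetracycline-induced HEK293 Trex D1 cells. Dopamine at EC80 followed a 180 s compound pre-read, and fluorescence was tracked kinetically for 180 s more.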
D1 potentiator: potentiators of human D1 dopamine receptor; P21728; HEK293 TREx D1 cells, calcium flux, dopamine EC20 potentiation; potentiation, % at 10 µM; 360,000 tested, 0.036% active; in the data active means potentiation above about 30%; further: 0% is about no effect
D1 ag: agonists of human D1 dopamine receptor | P21728 | 360,000 tested, 1% active | HEK293 T-REx D1 cells, calcium flux, agonist mode | activation, % at 2 µM; further: 0% is about no effect
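Inducible HEK293 T-REx D1 cells, force-coupled to calcium signalling, were plated at 4000 cells/well with tetracycline and held overnight at 30 C. After no-wash calcium dye loading, compound-evoked calcium rise over 180 s flagged agonists.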
TRHR PAM: allosterically enhances the human TRH receptor; enhancement, % at 2 µM; 360,000 tested, 0.66% active; TRHR cells, fluo-8 calcium fluorescence, EC20 TRH enhancement; P34981; in the data active means enhancement above about 30%; further: 0% is about no effect
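Enhancer read-out: after compound pinning and an initial kinetic agonist-mode read, an EC20 of TRH (10 nM final) was injected and fluo-8 calcium signal (Ex 480/Em 530) followed at 1 s/cycle for 100 cycles in TRHR-expressing cells.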
TRHR ag: agonists of human TRH receptor; P34981; TRHR cells, calcium flux fluo-8, FDSS agonist mode; activation, % at 2 µM; 360,000 tested, 0.18% active; AID 493084; further: 0% is about no effect
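Read-out: compound-evoked intracellular calcium rise in TRHR cells, fluo-8 dye, kinetic FDSS fluorescence at 1 s/cycle following a 10-cycle baseline. Cells cultured overnight before dye loading (30 min–1.5 h, RT).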
* marks the source's active call; other numbers are inactive results; ! = not confirmed by another sample. Unless noted, no stated cut-off is given here; in the data, active means activation above about 30%; inactive means the rest.

SMILES	D1 antag	D1 potentiator	D1 ag	TRHR PAM	TRHR ag
CCc1cccc(NC(=O)C(Cc2ccccc2)NS(=O)(=O)c2cccs2)c1 (stereo unspecified)	13	0	5	3	0
COc1cc(C(=O)OCCCN(C)C)cc(OC)c1OC	-39*	-2	1	-6	0
C=CCN(CC(=O)NC1CCS(=O)(=O)C1)S(=O)(=O)c1ccccc1C(F)(F)F (stereo unspecified)	1	-7	3	31*	2
Cc1ccc(C(=O)NCC(=O)OC(C(=O)Nc2cc(C(F)(F)F)ccc2Cl)c2ccccc2)cc1 (stereo unspecified)	11	1	2	-10	3
CCOC(=O)C1=C(c2ccccc2)N=c2s/c(=C\c3ccc(O)cc3)c(=O)n2C1c1cccs1 (stereo unspecified)	5	2	31*	2	23
Cc1cc(C)cc(OCC(=O)Nc2c(C)ccc3nsnc23)c1	8	0	0	-1	-1
COc1ccc(C)cc1NC(=O)C1CCC(CNS(=O)(=O)c2ccc3c(c2)CCCC(=O)N3)CC1 (stereo unspecified)	35	2	2	1	0
CCc1ccc(NC(=O)CSc2nc(CSc3ccc(C)cc3)cc(=O)[nH]2)cc1	-4	-6	2	-3	0
CC1CCN(C(=O)CSc2nnc(CNC(=O)c3ccc(S(=O)(=O)N(C)C)cc3)o2)CC1	-45*	-6	0	2	0
COc1ccc(CN2CCN(CC(O)Cn3c4ccccc4c4ccccc43)CC2)cc1 (stereo unspecified)	-94*	-6	23	5	1
Cc1nn(CCCC(=O)NCCc2ccc(Cl)cc2)c(=O)c2nn(-c3ccccc3)c(C)c12	-33*!	-3	-1	8	0
CN1C(=S)N(c2cccnc2)C(=O)/C1=C\c1ccc(N(C)C)cc1	-13	-3	91*	-3	29
N#C/C(=C\c1ccncc1)c1nc2ccccc2c(=O)[nH]1	-39*	-4	7	-4	6
CSc1ccc(C(=O)C2CCCN(Cc3cccn3-c3cccnc3)C2)cc1 (stereo unspecified)	-3	8	2	-9	1
Cc1nn(C(C)C(=O)NCCN2CCCCCC2)c(=O)c2nn(-c3ccccc3)c(C)c12 (stereo unspecified)	16	6	0	30*	0
CCCCn1c(NCc2ccccc2O)nc2ccccc21	-1	-7	1	-5	0
Cc1ccc(S(=O)(=O)CC(=O)c2ccccc2[N+](=O)[O-])cc1	-1	1	4	-2	0
COc1ccc(-c2cc3nc(C)c(CCC(=O)Nc4cccc(C(F)(F)F)c4)c(C)n3n2)c(OC)c1	-20	-2	0	32*	0
CCN(CC)CCC(c1ccc(N(C)C)cc1)c1c(OC)cc(OC)c2c(-c3ccccc3)cc(=O)oc12 (stereo unspecified)	-47*	-5	39*	3	1
CC1CCc2sc(C(=O)N(C)CC(=O)Nc3ccc(N4CCOCC4)cc3)cc2C1 (stereo unspecified)	10	0	-2	-1	-1
Cc1ccc(NC(=O)/C=C\C(=O)NCC(=O)O)cc1C	-37*	-4	3	4	0
Clc1ccccc1Cn1nnc(-c2ccccc2)n1	-35*	-12	18	2	-1
Cc1ccc(SCc2cc(=O)[nH]c(Nc3nc(C)c4cccc(C)c4n3)n2)cc1	5	-5	2	1	0
O=C(/C=C/c1ccc([N+](=O)[O-])cc1)N(c1ccccn1)C1CCCCC1	-12	-5	3	29	0
Cc1cc(/C=N/NC(=O)C(O)(c2ccccc2)c2ccccc2)c(C)n1-c1ccc(C(=O)O)cc1	5	-5	0	0	0
SMILES	D1 antag	D1 potentiator	D1 ag	TRHR PAM	TRHR ag
COC(=O)c1ccccc1NC(=O)COCc1cc(-c2cccs2)on1	-5	4	9	2	1
Nc1cc(C(Cl)=C(Cl)Cl)c(S(N)(=O)=O)cc1S(N)(=O)=O	-33*	-7	0	-8	-1
CCOC(=O)Cn1c(CN2CCN(c3ccc(OC)cc3)CC2)nc2c1c(=O)[nH]c(=O)n2C	4	-4	-2	2	0
O=C(CCN1C(=O)/C(=C/c2cccs2)SC1=S)Nc1ccccn1	-13	-8	45*	0	7
COc1cc(CCC(=O)N2CCN(c3ccc([N+](=O)[O-])cc3)CC2)cc(OC)c1OC	6	-1	2	-5	-1
CCCSc1nnc2n(-c3ccc(OC)cc3)c(=O)c3c4c(sc3n12)COC(C(C)C)C4 (stereo unspecified)	-4	0	-2	-2	-1
